# ERAP1 inh: ERAP1 (human) enzyme inhibition; inhibition, % at 10.7 µM; recombinant ERAP1, Leu-AMC fluorescence, 60 min; 0.15% of 340,000 active;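 active means mean replicate inhibition of at least 30%, or all replicates individually reaching that 30% level; inactive means mean below 30% and not every replicate reaching it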;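 further: 0% = neutral control wells and 100% = L-leucinethiol positive control wells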
# Target sequence (Q9NZ08 whole entry, looked up): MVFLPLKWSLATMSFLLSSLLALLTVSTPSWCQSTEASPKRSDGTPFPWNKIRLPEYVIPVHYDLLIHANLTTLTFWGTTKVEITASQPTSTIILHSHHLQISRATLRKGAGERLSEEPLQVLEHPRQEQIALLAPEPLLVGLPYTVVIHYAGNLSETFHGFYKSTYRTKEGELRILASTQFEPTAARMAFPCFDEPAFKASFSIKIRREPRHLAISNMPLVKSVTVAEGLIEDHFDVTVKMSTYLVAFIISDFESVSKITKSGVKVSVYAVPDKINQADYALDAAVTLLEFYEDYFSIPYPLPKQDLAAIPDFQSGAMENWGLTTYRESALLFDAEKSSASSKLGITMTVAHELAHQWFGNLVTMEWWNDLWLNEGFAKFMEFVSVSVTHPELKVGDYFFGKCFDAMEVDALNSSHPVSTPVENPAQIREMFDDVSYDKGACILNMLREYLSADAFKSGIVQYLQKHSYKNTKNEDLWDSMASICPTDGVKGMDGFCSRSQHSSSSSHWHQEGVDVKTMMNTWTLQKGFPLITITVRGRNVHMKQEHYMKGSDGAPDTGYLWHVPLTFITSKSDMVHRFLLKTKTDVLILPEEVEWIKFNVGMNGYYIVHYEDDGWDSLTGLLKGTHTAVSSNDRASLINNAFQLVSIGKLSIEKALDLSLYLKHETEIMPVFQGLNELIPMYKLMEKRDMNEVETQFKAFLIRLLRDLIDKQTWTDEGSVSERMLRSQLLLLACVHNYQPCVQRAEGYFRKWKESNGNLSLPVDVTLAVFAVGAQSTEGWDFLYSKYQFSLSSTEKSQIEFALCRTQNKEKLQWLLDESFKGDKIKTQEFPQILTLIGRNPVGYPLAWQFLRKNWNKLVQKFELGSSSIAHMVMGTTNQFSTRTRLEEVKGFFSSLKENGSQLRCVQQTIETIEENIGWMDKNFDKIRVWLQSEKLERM
# FGF22 binding: FGF22 (human) thermal shift binding; recombinant FGF22 thermal shift, SYPRO orange fluorescence; percent of sucrose octasulfate shift, DMSO zero; 1.5% of 340,000 active; activity (Tm shift, normalised), % at 9.99 µM;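 active means mean Tm shift, scaled 0 neutral to 100 positive control, at about 1.3% or above, every replicate too, limit read from the data; inconclusive means no clear call, values can overlap the other calls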
# RAD52 anneal inh: blocks human RAD52 DNA annealing. P43351. recombinant RAD52 DNA annealing, FRET fluorescence. inhibition, % at 18.7 µM. 0.46% of 360,000 active. AID 651710;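 active means every replicate showing at least 50% inhibition; inconclusive means mean inhibition at least 50% but not in every replicate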
# AF4-AF9 inh: MLL-AF4/AF9 protein interaction inhibition; AlphaScreen, biotin-AF4 peptide binding to FLAG-AF9; 0.47% of 350,000 active; inhibition, % at 10 µM; AID 651704;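 active means every replicate reaching a set inhibition limit, whatever the replicate mean, cut at about 25% in these data; inconclusive means mean inhibition reaches that limit but some replicates miss it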;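 further: 0% = plate neutral control median and 100% = total signal loss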
# DENV2 CPE: protects cells from dengue virus 2 cytopathic effect; CPE inhibition, % at 9.99 µM; AID 651640; DENV2-infected cells, cytopathic effect rescue, plate reader; 1.7% of 350,000 active; in the data active means CPE inhibition above about 20%, passing the limit was not always enough; inconclusive means no clear call, values can overlap the other calls; tested in BHK-21 cells;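 further: 0% = median of neutral control wells and 100% = median of positive control wells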
# An asterisk follows results filed as active; ? = inconclusive; . = no result shown. Hits are enriched below; roughly 4% of the tested compounds scored in any of these assays.
SMILES,ERAP1 inh,FGF22 binding,RAD52 anneal inh,AF4-AF9 inh,DENV2 CPE
CC(Sc1nc2ncc(Cl)cc2[nH]1)C(=O)Nc1ccc(C(N)=O)cc1 (centres undefined),-1,.,-6,-1,118*
O=C(c1ccc2c3c(cccc13)CC2)C1CCCN(Cc2ccncc2)C1 (centres undefined),.,0,-55,14,6
Cc1ccccc1S(=O)(=O)N1CC(=O)N2[C@H](CO)[C@H](c3ccc(C#Cc4ccccc4)cc3)[C@H]2C1,0,.,1,-4,24*
COc1cc(-c2nc(CN3CCN(c4ncccn4)CC3)c(C)o2)ccc1F,0,43*,2,-1,9
O=C(Cn1c(-c2ccccc2)c[n+]2ccsc12)c1ccccc1,-2,0,-19,-1,-7
NC(=O)NC(CC(=O)NCCCc1ccccc1)c1ccccc1Cl (centres undefined),1,43*,-9,-2,5
O=C(Cn1cnc2ccccc21)N/N=C/c1cccnc1,4,43*,-17,-1,13
Cc1cc(C)nc(NC(=S)Nc2cccc(Cl)c2Cl)c1,-1,0,0,-3,-2
CO[C@H]1CN(C)C(=O)c2cc(NC(=O)Nc3cccc(F)c3)ccc2OC[C@H](C)N(C)C[C@H]1C,-5,0,20,2,29*
COCC(=O)N1CCCCN2[C@H](C1)[C@H](c1ccc(C#Cc3ccccc3)cc1)[C@@H]2CO,-2,0,2,4,40*
O=C1[C@H]2[C@@H](/C=C/c3ccccc3)N3C(=O)CN(CCO)C(=O)[C@@]3(Cc3ccccc3)[C@H]2C(=O)N1c1ccccc1,.,0,-17,-1,56*
CN(C)C1(CNC(=O)C2CCN(S(=O)(=O)c3ccccc3C(F)(F)F)CC2)CCCCC1,-1,0,-2,2,31*
CCOc1ccc(CC(=O)Nc2ccc(NC(=O)c3ccco3)cc2)cc1OCC,5,44*,-3,-1,18
Cc1noc(C)c1S(=O)(=O)N(C)C[C@H]1Oc2ccc(NC(=O)CCCCCC(=O)Nc3ccccc3N)cc2CC(=O)N([C@@H](C)CO)C[C@H]1C,2,0,-10,0,1
CCCN1C[C@@H](C)[C@@H](OC)CN(C)C(=O)c2cc(NC(=O)CC(F)(F)F)ccc2OC[C@@H]1C,0,0,-11,1,56*
N#C[C@H]1[C@@H](c2ccccc2-c2cccc(F)c2)[C@H](CO)N1C(=O)C1CC1,2,.,2,-2,5
COc1ccc(NC(=O)Nc2ccc3c(c2)C(=O)N([C@H](C)CO)C[C@@H](C)[C@H](CN(C)S(=O)(=O)c2ccc(Cl)cc2)O3)cc1,1,0,3,1,68*
Cc1ccccc1S(=O)(=O)N1[C@@H](c2ccc(F)cc2)C(C(=O)O)=CC[C@H]1c1ccc(Cl)cc1,5,2.2*,-20,8,0
C=C(C)CN(CC)C(=O)CC1C(=O)NCCN1C (centres undefined),13,0,-4,0,5
C[C@@H]1CN([C@H](C)CO)S(=O)(=O)c2ccc(C#CC3CC3)cc2O[C@H]1CN(C)C(=O)c1ccccn1,1,0,4,-4,-5
COc1ccc(NC(=O)N[C@H]2CC[C@H](CCNC(=O)Cc3ccncc3)O[C@@H]2CO)cc1,4,0,-15,3,-3
C[C@H]1CN([C@@H](C)CO)C(=O)c2cccc(NC(=O)Nc3cccc4ccccc34)c2O[C@H]1CN(C)C(=O)Nc1ccc(C(F)(F)F)cc1,1,.,-13,2,32*
COc1ccc(CN2C[C@H](O)COC[C@@H]3O[C@H](CC(=O)N4CCc5ccccc5C4)CC[C@H]32)cc1,4,0,-2,1,-8
